Screening results from PubChem BioAssay.
A selection: hits, their analogues and other compounds. The true share with any hit is near 3.3%.
Vaccinia Venus = inhibitors of vaccinia virus (Venus reporter); Vaccinia virus Venus reporter expression, fluorescence; Potency, µM (top dose mostly 36.5 µM), without a hit: at the highest dose activity change, negative = inhibition, actives largely listed as inhibitors; 330,000 tested, 0.46% active; AID 720580; calls by dose curve; tested in A549 cells; further: nearly all actives have a fitted effect of over 30% in size
HCV inhibitor = blocks hepatitis C virus. Huh7.5.1 HCVcc-Cre infection, luciferase reporter, 44 h. Potency, µM (top dose mostly 41.8 µM), for the others: at the top dose activity change, negative = inhibition, usual class: inhibitors. 340,000 tested, 3.4% active. AID 651820; active means well fitted inhibition curve with a large enough effect; inconclusive means small, poorly fitted or top-dose-only effect, or another doubt; inactive means no such curve, though single readings can be large or run the other way
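Infectious HCVcc-Cre (~0.5 moi) was added to cells just after compound, with cells seeded 4 h earlier at 1,000 per well. Luciferase activity after 44 h culture reported infection; substrate was incubated 15 min at room temperature before reading.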
Vaccinia mCherry = vaccinia inhibition (mCherry reporter) | Vaccinia virus mCherry reporter infection, fluorescence | Potency, µM (highest dose often 36.5 µM), for inactives: top-dose activity change, negative = inhibition, actives largely listed as inhibitors | 310,000 tested, 0.63% active | AID 720579; calls by dose curve; tested in A549 cells; further: nearly all actives have a fitted effect of over 35% in size
An asterisk follows results filed as active; i = inactive; ? = inconclusive; / = no result given; [ ] = another dose, or the depositor's remark. On the % scale 0 is the no-effect control and ±100 the full control effect; potency means the concentration at half of the fitted maximal effect.

SMILES	Vaccinia Venus	HCV inhibitor	Vaccinia mCherry
Cc1ccccc1OCC(=O)Nc1ccc(C)c(S(=O)(=O)N2CCCCCC2)c1	-21%	?	?
O=C(Nc1cccc(C(F)(F)F)c1)c1cc(CN2CCOCC2)on1	-9%	/	-10%
O=C(N/N=C/c1ccccn1)c1ccc(Cl)cc1	-21%	7%	3.2µM*
N#CCC(=O)Nc1ccc(C(=O)OCC(=O)N=c2sccn2Cc2ccccc2Cl)cc1	-9%	?	-17%
Nc1ccc(Nc2ccccc2N)cc1	-4%	11µM*	12%
CC(C)(C)OC(=O)N1CCC(c2c(C(=O)NCCN3CCC(Cc4ccccc4)CC3)cnn2-c2cccc(Cl)c2)CC1	11µM*	/	11µM*
Cc1cc(C(C)(C)C)oc1C(=O)N(CC(=O)NC1CCCC1)c1c(C)cccc1C	?	10µM*	?
O=C1C(=O)C(c2ccc(O)cc2O)Oc2cc(O)cc(O)c21 (stereo not given)	4%	/	29%
O=C(Nc1cccc(Nc2ccccc2)c1)c1cnn2c1NC(=C1CC1)C=C2C(F)F	-18%	/	-12%
COc1cccc(CNCc2c(C(=O)O)c(C)n(Cc3ccc(F)cc3Cl)c2C)c1OC	-3%	/	-13%
OCCN(CCO)CC(O)CN1c2ccccc2Sc2ccccc21 (stereo not given)	/	13%	/
CCn1c(N)nc2c1c(=O)n(C)c(=O)n2C	2%	5%	11%
CC(O)CNc1ncnc2cc(-c3ccc(F)cc3)sc12 (stereo not given)	-18%	-5%	-30%
Cc1ccc(Nc2cc(C(=O)NCCCN3CCOCC3)c3ccccc3n2)cc1C	-8%[7.34 µM]	22µM*	-6%[7.34 µM]
COc1ccc(C(=O)Nc2nc(-c3ccc([N+](=O)[O-])cc3)c(-c3ccccc3)s2)cc1	2%	6.3µM*	/
COc1cccc(CNC(=O)c2c(OC)cc(=O)n3c2CCN(C(=O)c2ccoc2C)CC3)c1	-4%	/	-11%
Cc1ccc(OCC(=O)NCCNC(=O)c2ccncc2)cc1C	1%	7%	-11%
COc1ccc(-c2cc(=O)c3c(O)c(OC)c(OC)c(OC)c3o2)cc1OC	-19%	/	-20%
O=C(Cn1cc(COc2ccc(Br)cc2)nn1)c1ccc(O)cc1	-23%	?	i
O=C(NC(c1ccc(Cl)cc1)c1c(O)ccc2ccccc12)c1ccccc1 (stereo not given)	?	?	10µM*
O=C(NCCc1csc(-c2ccccc2)n1)c1ccco1	-5%	-30%	-14%
CS(=O)(=O)c1ccc(C(=O)N2CCN(Cc3ccccc3)CC2)cc1	-2%	3%	9%
COC(=O)Nc1ccc(C)cc1NC(=O)OC	/	3%	/
Cc1cccc(C(=O)NCc2nnc(SCC(=O)Nc3ccccc3F)n2-c2ccccc2)c1	-6%	/	-8%
O=C1CCC[C@@H]2[C@@H](Cc3ccccc3)[C@@H](Nc3ccccc3)C[C@@H]3CCN1[C@@H]32	-9%	/	i
SMILES	Vaccinia Venus	HCV inhibitor	Vaccinia mCherry
CN(C)CCNc1ccc(CO)c2oc3ccc(O)cc3c(=O)c12	10µM*	?	?
COc1cc(=O)n2c(c1C(=O)NC(C)c1ccco1)CCN(C(=O)c1ccc(F)cc1Cl)CC2 (stereo not given)	-12%	/	i
O=S(=O)(c1ccc(SCCOc2cccc(Br)c2)nc1)N1CCCC1	-21%	10µM*	-7%
CCOc1ncccc1C(=O)Nc1c(C)n(C)n(-c2ccccc2)c1=O	5%	4%	14%
CCCCn1c(NC(=O)C2CCCCC2)nc2ccccc21	?	13µM*	/
Cc1cc(-c2ccccc2)n2ncc(-c3ccccc3)c2n1	-26%	?	i
CC1=NCCN1S(=O)(=O)c1ccccc1[N+](=O)[O-]	/	6%	/
Cc1cccc2cc(C#N)c(NCCNC(=S)NCCCN3CCOCC3)nc12	-21%	11µM*	-11%
CC(C)(C)C(=O)/C=c1\s/c(=C\c2ccc(-c3ccc([N+](=O)[O-])cc3)o2)c(=O)n1CC(=O)NC(N)=O	78%	-19%	i
CC(=O)c1sc(-c2ccccc2)cc1N	-21%	8.9µM*	-5%
CCc1ccc(-c2nc3c(=O)n(C)c(=O)nc-3n(CC)n2)cc1	11µM*	/	5.6µM*
CCOC(=O)c1c(-c2ccccc2)oc2ccc(OC)cc12	5%	11µM*	/
COc1ccc(Nc2nc(-c3ccccc3)nc3ccccc23)cc1	-26%	?	-12%
COc1ccccc1[C@@]1(C)ON(c2ccccc2C(F)(F)F)C1=O	?	3.2µM*	?
CC1(C)OC(=O)C2(Cc3cc([N+](=O)[O-])ccc3N3CCCCCC32)C(=O)O1 (stereo not given)	-18%	/	-22%
Cc1ccc(S(=O)(=O)N2CCN(c3nc(-c4ccc(CN5CCOCC5)s4)nc4ccccc34)CC2)cc1	-12%	/	-1%
COc1ccc2c(c1)c1nnc(SC(C)C)nc1n2C	-8%	/	-9%
O=C(Nc1ccc(OCC(F)(F)C(F)F)cc1)c1ccncc1	-15%	?	i
Cc1cccc(CNc2cc(-c3ccoc3)ncn2)c1	40%	/	30%
N=C1C(c2nc3ccccc3s2)=C(O)CN1C1CCCCC1	/	10%	/
CCC1CN(CCNC(=O)c2ccccc2-n2cccn2)Cc2cc(OC)ccc2O1 (stereo not given)	-2%	/	-15%
CN(C)c1ccc(Sc2ccc3nc(N)nc(N)c3c2)cc1	5µM*	/	4.5µM*
COc1cc2c3cc1Oc1cc(ccc1O)C[C@@H]1c4c(cc(OC)c(O)c4Oc4cccc(c4)C[C@@H]3N(C)CC2)CC[N+]1(C)C	-12%	-4%	-16%
O=C(CSc1nnc(-c2cccs2)n1CC1CCCO1)N1CCCC1 (stereo not given)	-11%	32%	-12%
CN1CCOc2cc(S(=O)(=O)N3CCN(c4nc(-c5cccs5)nc5ccccc45)CC3)ccc21	-19%	/	i
SMILES	Vaccinia Venus	HCV inhibitor	Vaccinia mCherry
CC(=O)Oc1ccc2cc(-c3nc4c(s3)CCc3ccccc3-4)c(=O)oc2c1	32%	/	-17%
O=C(Nc1ccnn1C1CCN(Cc2cccc(OCCO)c2)CC1)C1CCOC1 (stereo not given)	-12%	-12%	i
O=C(CSc1nc(-c2ccccc2)nn1C(=O)c1ccccc1)Nc1cccc([N+](=O)[O-])c1	/	25µM*	/
COc1cc2c(cc1NC(=O)CSc1nnc(Cc3cccs3)n1C)oc1ccccc12	-28%	10µM*	/
COc1ccc(C(=O)Nc2nc(-c3ccccc3)c(C(C)=O)s2)c(OC)c1	1%	13µM*	-8%
COc1cccc(/C=N\NC(=O)c2ccc(Cn3cc(Br)c([N+](=O)[O-])n3)o2)c1O	?	2.8µM*	1.3µM*
COc1ccc(OC)c(NC(=O)COC(=O)/C=C/c2c(C)nn(C3CCS(=O)(=O)C3)c2Cl)c1 (stereo not given)	-25%	-22%	/
CCc1cc(C(=O)/C=C/c2cc3c(cc2C)OCCO3)c(O)cc1O	-28%	/	-32%
COc1ccc(NS(=O)(=O)c2c(F)cccc2F)cc1S(=O)(=O)N1CCOCC1	2%	7%	-12%
Cc1ccc2[nH]c3c(Cl)ncnc3c2c1	-11%[7.34 µM]	-6%	-1%[7.34 µM]
CCCCOC(=O)c1ccc(Nc2nc3ccc(C(=O)c4ccccc4)cc3n3cnnc23)cc1	?	/	-27%
